Experimental findings from ChEMBL document CHEMBL3988442, “University of Dundee, Small-Polar-MMV Screening Library” (2021) are described below.

The structures appear in SMILES notation. For some of these results: Measured potencies and affinities stand elsewhere.

Holding throughout (design): scale not given: direction of the effect not stated beside the values
Assay [1] concerns the target Protein translocase subunit SecA (Escherichia coli (strain K12)) (UniProt P10408). Briefly: Assay to Identify E. coli SecA ATPase Inhibitors. Type of assay: functional. Particulars: 30 µM.
The target in assay [2] is T1, Ubiquitin-activating enzyme e1, putative (Leishmania donovani (strain BPK282A1)) (UniProt E9BSI1).
T1 sequence (whole entry): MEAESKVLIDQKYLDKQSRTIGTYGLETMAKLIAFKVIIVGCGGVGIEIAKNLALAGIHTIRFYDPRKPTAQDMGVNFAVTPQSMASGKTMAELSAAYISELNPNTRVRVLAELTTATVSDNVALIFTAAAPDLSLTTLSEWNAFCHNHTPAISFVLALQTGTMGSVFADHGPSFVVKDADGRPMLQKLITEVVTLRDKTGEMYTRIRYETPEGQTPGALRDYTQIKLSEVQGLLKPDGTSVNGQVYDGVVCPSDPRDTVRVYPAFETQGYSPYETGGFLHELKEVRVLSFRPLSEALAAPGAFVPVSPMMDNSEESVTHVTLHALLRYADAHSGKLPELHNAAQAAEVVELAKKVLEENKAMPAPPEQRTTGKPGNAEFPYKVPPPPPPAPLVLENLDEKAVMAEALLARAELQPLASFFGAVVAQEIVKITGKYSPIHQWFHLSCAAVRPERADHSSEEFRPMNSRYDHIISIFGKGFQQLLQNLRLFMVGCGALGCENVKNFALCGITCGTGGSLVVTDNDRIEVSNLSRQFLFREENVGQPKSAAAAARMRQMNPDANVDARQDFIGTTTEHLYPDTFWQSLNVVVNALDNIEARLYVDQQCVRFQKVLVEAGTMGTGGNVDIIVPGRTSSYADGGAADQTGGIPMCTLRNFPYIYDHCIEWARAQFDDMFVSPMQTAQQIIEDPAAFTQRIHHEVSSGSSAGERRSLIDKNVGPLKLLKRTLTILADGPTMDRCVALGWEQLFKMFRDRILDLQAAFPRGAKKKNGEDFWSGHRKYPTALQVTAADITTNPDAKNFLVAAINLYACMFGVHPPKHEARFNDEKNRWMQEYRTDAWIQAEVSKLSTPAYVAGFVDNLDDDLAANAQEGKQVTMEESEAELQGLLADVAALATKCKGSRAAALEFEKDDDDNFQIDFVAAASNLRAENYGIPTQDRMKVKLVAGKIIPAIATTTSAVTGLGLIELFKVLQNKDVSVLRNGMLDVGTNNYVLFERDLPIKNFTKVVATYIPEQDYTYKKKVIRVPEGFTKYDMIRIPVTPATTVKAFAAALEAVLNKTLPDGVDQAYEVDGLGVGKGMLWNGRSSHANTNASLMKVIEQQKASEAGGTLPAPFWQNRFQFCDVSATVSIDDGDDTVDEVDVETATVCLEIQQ
Briefly: Leishmania donovani Ubiquitin Activating Enzyme (LdE1). Type of assay: functional. Particulars: 30 µM.

Assay [3] concerns the target AMP-activated protein kinase, AMPK (Homo sapiens) (UniProt P54646+O43741+P54619+Q9UGJ0+Q9Y478+Q13131+Q9UGI9). Briefly: AMP-dependent Kinase enzyme assay. An in vitro enzyme assay that detects ADP turnover that is directly proportional to AMPK activity. This uses naive AMPK that is activated during the assay with MK-8722. The following applies: 30 µM. Format: functional.

Assay [4] concerns the target Sialic acid-binding Ig-like lectin 9 (Homo sapiens) (UniProt Q9Y336). Briefly: Hs-Siglec9 ALPHAscreen SOP 20170721. The following applies: 10 µM. A general note: Alpha assays give light when donor and acceptor beads are brought close together.
In assay [5] the test system is Trypanosoma cruzi. Briefly: Trypanosoma cruzi phosphomannomutase and mannose-1-phosphate guanylyltransferase assay. Type of assay: functional. Particulars: 10 µM.
Assay [6] has as its target T2, Arginase-2, mitochondrial (Homo sapiens) (UniProt P78540).
T2 sequence (whole entry): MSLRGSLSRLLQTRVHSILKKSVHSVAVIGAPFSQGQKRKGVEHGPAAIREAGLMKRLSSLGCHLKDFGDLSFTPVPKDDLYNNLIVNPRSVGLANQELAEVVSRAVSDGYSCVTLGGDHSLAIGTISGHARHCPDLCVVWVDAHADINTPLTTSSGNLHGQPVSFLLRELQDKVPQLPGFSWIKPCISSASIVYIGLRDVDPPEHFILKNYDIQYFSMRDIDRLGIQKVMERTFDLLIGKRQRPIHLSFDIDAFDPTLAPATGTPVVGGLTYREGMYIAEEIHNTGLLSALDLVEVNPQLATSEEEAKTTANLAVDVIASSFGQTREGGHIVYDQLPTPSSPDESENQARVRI
Briefly: in vitro enzyme assay to detect the production of urea directly proportional to the activity of Arginase II. Note: in the data most compounds retested in dose-response had high values. Type of assay: functional. Particulars: 33.3 µM.

Assay [7] deals with T3, Proteasome subunit beta (Trypanosoma cruzi) (UniProt O96673).
T3 sequence (whole entry): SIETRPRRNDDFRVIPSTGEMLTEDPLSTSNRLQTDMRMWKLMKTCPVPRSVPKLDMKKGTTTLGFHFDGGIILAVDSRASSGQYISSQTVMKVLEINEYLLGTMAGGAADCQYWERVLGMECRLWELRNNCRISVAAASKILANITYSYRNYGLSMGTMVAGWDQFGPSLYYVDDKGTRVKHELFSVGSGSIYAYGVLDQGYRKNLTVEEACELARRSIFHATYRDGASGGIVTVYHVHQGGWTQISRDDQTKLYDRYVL
Briefly: Trypanosoma cruzi proteasome chymotrypsin-like activity (TcProtChymo) assay. Note: in the data most compounds retested in dose-response had high values. Format: functional. The following applies: 9.37 µM.

The species entered for assay [8] is Homo sapiens. Briefly: To identify inhibition of the IFN signalling (Jak-Stat) pathway via expression of an eGFP reporter gene under the control of an IFN-stimulated response element (ISRE) containing MxA promoter. Format: functional. Particulars: 30 µM. On the technique in general: A reporter such as luciferase makes a cellular process visible.
The target in assay [9] is T4, Tyrosyl-tRNA synthetase, putative (Trypanosoma cruzi (strain CL Brener)) (UniProt Q4DSP6).
T4 sequence (whole entry): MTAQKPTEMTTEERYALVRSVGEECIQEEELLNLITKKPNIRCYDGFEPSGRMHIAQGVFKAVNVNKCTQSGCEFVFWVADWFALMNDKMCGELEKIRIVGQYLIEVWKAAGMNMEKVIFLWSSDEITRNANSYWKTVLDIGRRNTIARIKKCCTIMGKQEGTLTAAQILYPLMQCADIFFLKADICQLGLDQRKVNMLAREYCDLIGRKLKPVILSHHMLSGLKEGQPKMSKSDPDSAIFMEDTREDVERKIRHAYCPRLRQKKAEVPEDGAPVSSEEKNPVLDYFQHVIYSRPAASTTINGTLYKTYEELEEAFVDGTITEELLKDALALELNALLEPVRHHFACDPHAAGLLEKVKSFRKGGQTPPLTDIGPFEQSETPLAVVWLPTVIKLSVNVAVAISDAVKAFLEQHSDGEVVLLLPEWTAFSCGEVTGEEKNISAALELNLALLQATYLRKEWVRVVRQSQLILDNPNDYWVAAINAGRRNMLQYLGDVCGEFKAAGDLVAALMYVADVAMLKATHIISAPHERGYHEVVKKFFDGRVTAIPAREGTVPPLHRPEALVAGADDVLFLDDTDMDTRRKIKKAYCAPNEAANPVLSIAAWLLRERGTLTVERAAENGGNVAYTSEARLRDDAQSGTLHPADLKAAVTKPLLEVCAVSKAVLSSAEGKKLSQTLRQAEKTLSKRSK
Briefly: Trypanosoma cruzi tyrosyl tRNA synthetase (TcYRS) _High Tyrosine SOP. Note: in the data most compounds retested in dose-response had high values. Type of assay: functional. The following applies: 30 µM.

The target of assay [10] is T4, Tyrosyl-tRNA synthetase, putative (Trypanosoma cruzi (strain CL Brener)). Briefly: Trypanosoma cruzi tyrosyl tRNA synthetase (TcYRS) SOP. Format: functional. Particulars: 30 µM.
In assay [11] the target is Chromo domain-containing protein 1 (Saccharomyces cerevisiae (strain ATCC 204508 / S288c) (Baker's yeast)) (UniProt P32657). Briefly: ScCHD-1 Enzyme Inhibition Assay. Note: in the data most compounds retested in dose-response had high values. Type of assay: functional. Particulars: 30 µM.
Sequence of Chromo domain-containing protein 1 (Saccharomyces cerevisiae (strain ATCC 204508 / S288c) (Baker's yeast)) (P32657 whole entry, the tested form may be a part): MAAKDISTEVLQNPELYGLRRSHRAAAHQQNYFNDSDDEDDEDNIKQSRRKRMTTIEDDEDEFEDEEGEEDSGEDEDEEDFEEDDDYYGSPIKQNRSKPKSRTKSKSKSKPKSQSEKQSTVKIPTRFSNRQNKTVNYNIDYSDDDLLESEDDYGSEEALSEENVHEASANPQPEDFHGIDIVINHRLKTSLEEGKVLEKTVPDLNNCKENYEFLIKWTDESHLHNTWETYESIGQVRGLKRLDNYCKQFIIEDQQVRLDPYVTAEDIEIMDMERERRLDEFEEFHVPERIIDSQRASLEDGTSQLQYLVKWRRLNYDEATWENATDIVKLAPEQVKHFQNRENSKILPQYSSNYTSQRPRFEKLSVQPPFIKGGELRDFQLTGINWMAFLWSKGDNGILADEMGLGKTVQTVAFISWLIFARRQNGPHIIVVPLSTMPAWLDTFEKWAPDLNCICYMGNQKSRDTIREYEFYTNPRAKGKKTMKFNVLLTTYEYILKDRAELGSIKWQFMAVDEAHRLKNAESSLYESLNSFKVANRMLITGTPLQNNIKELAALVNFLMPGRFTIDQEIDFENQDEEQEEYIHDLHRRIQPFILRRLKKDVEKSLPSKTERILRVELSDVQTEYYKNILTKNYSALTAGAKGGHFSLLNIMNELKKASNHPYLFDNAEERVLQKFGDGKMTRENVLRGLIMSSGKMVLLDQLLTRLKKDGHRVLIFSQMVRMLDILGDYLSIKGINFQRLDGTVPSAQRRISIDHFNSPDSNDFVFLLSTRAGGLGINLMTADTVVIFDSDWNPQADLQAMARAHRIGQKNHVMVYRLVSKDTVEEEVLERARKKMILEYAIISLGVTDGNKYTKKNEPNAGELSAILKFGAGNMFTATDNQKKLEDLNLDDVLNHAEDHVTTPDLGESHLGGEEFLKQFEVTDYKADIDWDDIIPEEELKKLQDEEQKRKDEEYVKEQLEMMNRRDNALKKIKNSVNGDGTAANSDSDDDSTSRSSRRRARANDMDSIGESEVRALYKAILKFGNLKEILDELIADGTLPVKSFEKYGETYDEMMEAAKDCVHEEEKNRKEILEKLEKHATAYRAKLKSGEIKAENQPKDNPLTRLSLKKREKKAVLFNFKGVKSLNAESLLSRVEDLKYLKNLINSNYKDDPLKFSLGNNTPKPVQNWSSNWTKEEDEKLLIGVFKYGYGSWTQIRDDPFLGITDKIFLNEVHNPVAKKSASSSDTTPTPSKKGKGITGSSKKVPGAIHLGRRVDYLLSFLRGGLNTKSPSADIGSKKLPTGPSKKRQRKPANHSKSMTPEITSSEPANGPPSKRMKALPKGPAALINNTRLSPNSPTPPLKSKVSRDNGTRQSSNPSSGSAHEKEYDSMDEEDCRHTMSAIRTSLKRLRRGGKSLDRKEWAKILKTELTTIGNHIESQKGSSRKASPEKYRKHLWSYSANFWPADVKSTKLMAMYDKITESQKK

Sequence of Protein translocase subunit SecA (Escherichia coli (strain K12)) (P10408 whole entry): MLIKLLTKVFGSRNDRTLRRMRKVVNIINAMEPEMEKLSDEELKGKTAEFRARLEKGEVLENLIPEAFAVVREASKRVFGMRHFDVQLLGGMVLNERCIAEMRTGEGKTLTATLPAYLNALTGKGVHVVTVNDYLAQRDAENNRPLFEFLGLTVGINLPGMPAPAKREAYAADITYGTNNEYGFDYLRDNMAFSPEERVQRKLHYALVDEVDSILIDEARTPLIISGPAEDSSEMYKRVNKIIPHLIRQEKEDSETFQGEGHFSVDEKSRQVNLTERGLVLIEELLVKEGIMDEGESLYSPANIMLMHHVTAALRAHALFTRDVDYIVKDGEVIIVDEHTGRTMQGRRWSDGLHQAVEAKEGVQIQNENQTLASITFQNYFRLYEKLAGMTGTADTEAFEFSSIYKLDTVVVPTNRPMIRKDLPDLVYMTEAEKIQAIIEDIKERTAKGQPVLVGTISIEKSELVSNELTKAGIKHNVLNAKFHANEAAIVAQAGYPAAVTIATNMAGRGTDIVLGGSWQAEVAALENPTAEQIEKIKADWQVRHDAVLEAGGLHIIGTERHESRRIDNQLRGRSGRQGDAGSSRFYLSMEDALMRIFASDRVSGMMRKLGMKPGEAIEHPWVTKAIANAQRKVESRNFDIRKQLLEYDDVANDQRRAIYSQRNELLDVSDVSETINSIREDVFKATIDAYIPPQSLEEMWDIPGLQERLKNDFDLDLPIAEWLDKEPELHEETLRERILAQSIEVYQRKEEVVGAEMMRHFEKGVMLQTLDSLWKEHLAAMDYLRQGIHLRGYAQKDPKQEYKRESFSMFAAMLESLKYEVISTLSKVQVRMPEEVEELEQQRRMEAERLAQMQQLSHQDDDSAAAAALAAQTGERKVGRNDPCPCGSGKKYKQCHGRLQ
Sequence of Sialic acid-binding Ig-like lectin 9 (Homo sapiens) (Q9Y336 whole entry): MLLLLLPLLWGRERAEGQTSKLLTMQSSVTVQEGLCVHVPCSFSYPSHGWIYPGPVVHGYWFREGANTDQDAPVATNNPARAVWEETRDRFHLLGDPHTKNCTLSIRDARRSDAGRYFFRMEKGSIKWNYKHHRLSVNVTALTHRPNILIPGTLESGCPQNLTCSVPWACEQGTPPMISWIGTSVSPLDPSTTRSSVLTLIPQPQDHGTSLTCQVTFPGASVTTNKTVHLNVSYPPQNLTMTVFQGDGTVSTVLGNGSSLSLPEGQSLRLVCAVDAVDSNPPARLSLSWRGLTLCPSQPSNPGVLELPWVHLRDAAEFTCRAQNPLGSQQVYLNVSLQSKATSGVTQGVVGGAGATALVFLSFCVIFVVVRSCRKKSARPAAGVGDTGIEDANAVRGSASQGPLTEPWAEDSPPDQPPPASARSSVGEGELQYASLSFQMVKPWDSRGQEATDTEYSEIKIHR

As for `CCn1nnc2c1C(COC)CN(C(=O)COc1ccccc1)C2` (stereo unspecified), the Percent Effect in assay [1] was -3.61%; in assay [2], 0%; in [3] it was -1.01%; in assay [4], -0.576%; in assay [5], -2.73%; in assay [6], 0%. Further, the Percent Effect is 10.4% in assay [7]; -3.63% in assay [8]; 5.94% in assay [9]; 3.66% in assay [10]; 9.82% in [11].

For `O=C(CN1CCOC(Cn2cccn2)C1)Nc1nccs1` (stereo unspecified), the Percent Effect was -3.64% in assay [1]; 21.6% in [2]; -3.52% in assay [3]; 14.3% in assay [4]; 6.22% in assay [5]; -1.29% in [6]. The Percent Effect in [7] is 8.8%; in [8], 7.16%; in assay [9] it was 5.94%; in assay [10], 25.6%; in assay [11], -6.75%.

Consider `N#Cc1ccc(F)c(CN2CCCC2Cn2cnc3ccccc32)c1` (stereo unspecified), for which the Percent Effect is -4.77% in assay [1]; -5.41% in [2]; -0.578% in [3]; -0.466% in assay [4]; -3.81% in assay [5]; -0.924% in assay [6]. For the same molecule, the Percent Effect in assay [7] is 6.46%; in assay [8] it was 22.9%; in assay [9], 1.98%; in assay [10] it was -6.1%; in assay [11], 5.03%.

Consider `CCc1ccc(OCC(O)CN2CCN(S(C)(=O)=O)CC2)cc1` (stereo unspecified), for which the Percent Effect is -7.02% in assay [1]; 7.79% in assay [2]; 3.94% in [3]; -12.9% in assay [4]; -6.56% in assay [5]; -3.58% in [6]. Also, the Percent Effect in [7] is 3.96%; in assay [8], 16%; in [9], 0.952%; in assay [10] it was 2.35%; in assay [11], -21.6%.

In the case of `Cc1ccc(CN2CCc3ncc(CNS(C)(=O)=O)n3CC2)o1`, the Percent Effect in [1] was -0.0355%; in assay [2], 8.22%; in [3], -1.38%; in assay [4], 6.78%; in assay [5], -5.56%; in assay [6], -1.6%. Moreover, the Percent Effect is 15.3% in [7]; 16.8% in [8]; 7.29% in assay [9]; 16.1% in assay [10]; -0.506% in [11].

As to `CCCSCC(=O)Nc1ncn(CC(=O)NCc2ccccc2)n1`, the Percent Effect is -2.05% in assay [1]; 8% in [2]; -1.58% in assay [3]; 7.45% in assay [4]; 3.6% in [5]; 13.5% in assay [6]. Also, the Percent Effect is 12.9% in assay [7]; 4.31% in assay [8]; 6.01% in [9]; 16.1% in assay [10]; -6.22% in assay [11].

As for `Cc1nc2ccccc2nc1CN1CCCC1c1c(C)nn(C)c1C` (stereo unspecified), the Percent Effect in assay [1] was -4.48%; in [2], 1.27%; in assay [3], 5.44%; in assay [4], 6.81%; in assay [5], 5.44%; in assay [6], -1.94%. The Percent Effect in [7] was 2.23%; in [8], 3.07%; in assay [9], 5.21%; in [10], 17.7%; in [11], -26.1%.

Take `O=C(CCO)N1CCOC2(CCCN(C(=O)c3ccco3)C2)C1` (stereo unspecified): the Percent Effect in assay [1] is 2.21%; in [2] it was -5.2%; in assay [3] it was 0.24%; in assay [4], 19.9%; in assay [5], 4.82%; in assay [6], 4.14%. Besides, the Percent Effect in assay [7] was 11.3%; in assay [8], -33.1%; in [9], -12.9%; in [10], -13.6%; in assay [11], 0.942%.

As to `Cc1n[nH]c(C2CN(C(=O)c3ccco3)CCO2)n1` (stereo unspecified), the Percent Effect in assay [1] was -4.76%; in assay [2], 2.63%; in assay [3], 7.87%; in assay [4], 3.79%; in assay [5], 1.07%; in assay [6], 0%. The Percent Effect is 4.51% in [7]; 25.8% in assay [8]; 6.38% in [9]; 7.79% in assay [10]; -0.969% in assay [11].

As for `COc1cccc2c1OCC(CNC(=O)CSc1nc(N)n[nH]1)C2` (stereo unspecified), the Percent Effect in assay [1] is -4.78%; in [2] it was 0%; in assay [3], -3.58%; in assay [4], 26.8%; in assay [5], 3.62%; in assay [6], -3.23%. In addition, the Percent Effect in assay [7] was 8.84%; in [8], 4.85%; in assay [9] it was 8.6%; in assay [10] it was 21%; in [11], -3.99%.

For the molecule `CNS(=O)(=O)c1ccc(C(=O)NC2CCc3nc(C)cn3C2)o1` (stereo unspecified), the Percent Effect in assay [1] was -4.88%; in assay [2], 7.89%; in [3] it was 5.73%; in [4], 6.53%; in assay [5] it was 2.26%; in assay [6], -3.45%. In addition, the Percent Effect is 11% in assay [7]; -11.5% in assay [8]; 3.43% in assay [9]; 17.1% in assay [10]; -10.4% in assay [11].
